Rows were chosen to be rich in hits. Some 6.6% of all compounds tested hit in one or more screens of this group.
HT1080 IDH1KD tx = toxicity to HT-1080 IDH1 knockdown cells (counter line) | 360,000 compounds, 2% hits | AID 686971 | HT-1080 IDH1 knockdown viability, ATP luminescence, 48 h | Potency, µM (top dose mostly 46.1 µM), for inactives: top-dose activity, negative = toxicity, usual class: cytotoxic;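 also: 0% = DMSO wells and -100% = cell-free medium wells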
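IDH1KD HT-1080 cells, 750/well, RPMI + 5% FBS; compound pinned after 2 h settling; 48 h, 37 °C; CellTiter-Glo luminescence; % activity normalised to DMSO and no-cell wells; curves fitted, classed by r2 and efficacy.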
HepG2 viability = counter-screen for TGF-b inhibitors: cytotoxicity in HepG2 cells. HepG2 CAGA-GFP viability, ATP luminescence, 18 h. Potency, µM (titrated, usually from 46.1 µM), for the others: at the top dose activity change, negative = cytotoxicity, hits mostly cytotoxic. 410,000 compounds, 0.76% hits
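HepG2 CAGA-GFP cells (1000/well, DMEM with 1% FBS) received compound, then TGF-beta at 500 pg/mL final, and were incubated 18 hours at 37 degrees C. Viability was read by CellTiter-Glo luminescence. Media-only wells were set as complete cell-killing and DMSO as no toxicity.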
HT1080NT lethal = kills 2HG-producing HT-1080-NT fibrosarcoma cells | HT-1080-NT fibrosarcoma viability, CellTiter-Glo ATP luminescence, 48 h | Potency, µM (top dose mostly 46.1 µM), for inactives: at the highest dose activity, negative = less viability, actives largely listed as cytotoxic | 360,000 compounds, 1.6% hits;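 also: NT is the 2HG producing partner of a matched IDH1 knockdown line; 0% = DMSO-treated cells and -100% = media-only wells without cells; nearly all actives have a fitted effect of over 55% in size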
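Luminescent CellTiter-Glo readout after 48 hours of compound exposure at 37 degrees C defined viability of HT-1080-NT cells. Activity was normalized to DMSO wells and cell-free media wells; concentration-response curves were fitted and assigned curve classes.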
KB-V1 cytotox = KB-V1 MDR subline cytotoxicity; Potency, µM (top dose mostly 46.1 µM), most hits filed as cytotoxic; 400,000 compounds, 3.4% hits; KB-V1 MDR cells viability, CellTiter-Glo, 72 h; also: % is scaled to controls: 0 for no effect and ±100 for the full control effect; nearly all actives have a fitted effect of over 60% in size
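Readout: CellTiter-Glo luminescence, 10 min after addition. Cells: KB-V1 MDR subline, 72 h at 37 degrees C with compound. Analysis: corrected, normalized data fitted to concentration-effect curves.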
TGFb SMAD3 inh = TGF-b pathway inhibition | HepG2 CAGA-GFP TGF-b/SMAD3 reporter, GFP fluorescence, 18 h; TGF-beta stimulated, 500 pg/mL final | Potency, µM (highest dose often 46.1 µM), without a hit: top-dose activity, negative = inhibition, most hits filed as inhibitors | 410,000 compounds, 1.2% hits | AID 588855; also: % is scaled to controls: 0 for no effect and ±100 for the full control effect; nearly all actives have a fitted effect of over 65% in size
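Inhibition of TGF-beta-driven CAGA-GFP reporter expression in HEPG2 cells is measured by cellular GFP fluorescence after 18 h stimulation with 500 pg/mL recombinant TGF-beta in 1% FBS medium at 37 degrees C.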
KB-3-1 cytotox = kills parental KB-3-1 adenocarcinoma cells | KB-3-1 viability, CellTiter-Glo ATP luminescence, 72 h | Potency, µM (series often up to 46.1 µM), hits mostly cytotoxic | 400,000 compounds, 1.4% hits | AID 1347075; also: % is scaled to controls: 0 for no effect and ±100 for the full control effect; nearly all actives have a fitted effect of over 60% in size
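Cytotoxicity in the drug-sensitive parental line KB-3-1 was scored as loss of CellTiter-Glo luminescence following 72 h incubation with compound. Values come from curve fitting of normalized concentration-response data.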
The depositor's hits bear a star; i = inactive; ? = inconclusive; . = no result shown; ! = a repeat was not active; [ ] = dose if it differs, or a comment. Calls follow the shape of the dose curve; as a rule, active = well fitted curve in the direction sought with a large enough effect; inconclusive = small, poorly fitted or top-dose-only effect, or another doubt; inactive = no such curve, though single readings can be large; an effect the other way counts as inactive or inconclusive. Potency is read from the fitted curve at half-maximal effect.

SMILES | HT1080 IDH1KD tx | HepG2 viability | HT1080NT lethal | KB-V1 cytotox | TGFb SMAD3 inh | KB-3-1 cytotox
O=C(N1CCN(c2ccccc2F)CC1)C12CC3CC(CC(C3)C1)C2 | -2% | -9% | 1% | 18µM* | -4% | i
O=C(COc1ccc(/C=N/NC(=O)c2cc3ccccc3o2)cc1Cl)Nc1ccccc1 | ? | -69% | ? | 9.2µM* | 2µM* | 7.3µM*
CSCC[C@H](NC(=O)OC(C)(C)C)c1nnc(SCc2ccc(F)cc2)o1 | -7% | -17% | -5% | 21µM* | ? | i
Cc1cc(/C=N/n2cnnc2)c(C)n1-c1ccc(Cl)cc1 | -4% | 0% | -7% | i | 13% | i
Brc1ccc2c(c1)OCCOCCOCCOCCOCCOCCO2 | -2% | -27% | 1% | 6.5µM* | -21% | i
O=C(C1CCN(S(=O)(=O)N2CCC3(CC2)OCCO3)CC1)N1CCc2ccccc2C1 | -3% | -7% | 3% | 9.2µM* | ? | i
O=S(=O)(c1ccc(N2CCC(c3ccc(Cl)cc3)=N2)cc1)N(CCO)CCO | -29% | 20µM* | -21% | i | ? | i
O=S(=O)(c1ccc(N2CCN(Cc3ccccc3)CC2)nc1)N1CCCC1 | -4% | -20% | -11% | ? | -22% | ?
Cc1ccc(C)c(CN2CCC(CNC(=O)C(CC(C)C)N3Cc4ccccc4C3=O)CC2)c1 (stereo not drawn) | . | -33% | . | i | ? | i
CC1CCCC(C)N1C(=O)COC(=O)c1ccc2ccccc2n1 (stereo not drawn) | 6% | -22% | 0% | i | 2% | i
COc1ccc(-c2sc3ccccc3c2-c2ccc(O)cc2)cc1 | ? | -108% | ? | i | ? | ?
CC(=O)/C=N/Nc1ccccc1 | 29% | -93% | ? | i | 22µM* | i
COc1ccc(-c2noc(CCCC(=O)Nc3cccc(Cl)c3C)n2)cc1 | . | -15% | . | i | -1% | i
CCOc1ccc(NC(=O)COC(=O)c2cc(C)oc2C)cc1 | -5% | -2% | -4% | i | 0% | i
C[C@H]1CN([C@@H](C)CO)C(=O)Cc2cc(NC(=O)CCC(F)(F)F)ccc2O[C@H]1CN(C)Cc1ccc(-c2ccccc2)cc1 | 21µM* | 18µM* | 23µM* | ? | 13µM* | ?
CN(C)S(=O)(=O)c1cccc(-c2cn3cc(Cl)ccc3n2)c1 | -7% | -19% | -1% | 16µM* | -13% | i
COc1cc(C2C=C(c3cccs3)Nc3ncnn32)cc(OC)c1OC (stereo not drawn) | ? | 1% | ? | 3.7µM* | 55% | 1µM*
COc1ccc(CNC(=O)c2oc3c(c2C)-c2nn(Cc4ccc(Cl)cc4)cc2CC3)cc1 | . | -15% | . | . | -11% | .
OC(COCc1cccs1)CN1CCN(c2cccc(C(F)(F)F)c2)CC1 (stereo not drawn) | 6% | -42% | 4% | 23µM* | ? | i
Cc1cc(C)c(C(=O)/C=C/c2ccc3c(c2)OCO3)c(=O)[nH]1 | 0% | -3% | 1% | ? | -9% | ?
Cc1ccc(C(=O)NCCN(C)C)c(C)c1 | 9% | -2% | 6% | i | -7% | i
Cc1cccc(N2CCN(c3ccc4cc(S(=O)(=O)N5CCC(C)CC5)ccc4n3)CC2C)c1 (stereo not drawn) | . | 6% | . | i | 0% | i
COc1cccc(/C=C/C(=O)Nc2ccc(OC)nc2)c1 | 19% | -19% | 9% | 18µM* | 1% | ?
NC(=O)CSc1ncc2c(n1)-c1ccccc1N(Cc1ccccc1)S2(=O)=O | . | 3% | . | i | 2% | i
Cc1cccc(C)c1Cn1c(C)c(C(=O)NCc2ccc(C#N)cc2)sc1=O | ? | -12% | ? | 18µM* | ? | ?
SMILES | HT1080 IDH1KD tx | HepG2 viability | HT1080NT lethal | KB-V1 cytotox | TGFb SMAD3 inh | KB-3-1 cytotox
CC1(C)Cc2nc3sc4c(SCC(=O)NCc5ccco5)ncnc4c3cc2CO1 | 2.6µM* | -2% | ? | ? | 0% | 4.6µM*
Clc1ccc(COc2cccc(CNCc3ccncc3)c2)cc1 | -27% | -29% | -14% | 6.5µM* | -13% | ?
COc1ccccc1C(=O)Nc1ccc2nc(SCC(=O)N3CCCC3)sc2c1 | . | 2% | . | . | -1% | .
Cn1c(=O)c2c(nc(SCCN3CCOCC3)n2Cc2ccccc2Cl)n(C)c1=O | 8% | -15% | 10% | i | 1% | i
O=C(c1ccc(Cl)c(S(=O)(=O)N2CCCC2)c1)N1CCN(c2ccccc2)CC1 | 0% | -18% | -13% | ? | -27% | i
COc1ccc(-c2c(-c3cc(OC)cc(OC)c3)n(C)c3ccc(-c4ccc5[nH]ccc5c4)cc23)cc1 | 4% | -3% | -2% | i | 3% | 23µM*
N#CC1=C(N)Oc2c(ccc3ccccc23)C1c1ccsc1 (stereo not drawn) | 5.8µM* | -25% | 13µM* | ? | ? | 6.5µM*
CC(C)CCNC(=O)Nc1ccc2c(c1)N(Cc1ccccc1)C(=O)c1ccccc1S2 | . | -24% | . | . | . | .
O=C(Nc1ccc([N+](=O)[O-])cc1)Nc1nc(-c2ccc(Cl)s2)cs1 | 7.3µM* | 10µM* | 6.5µM* | ? | ? | 2.9µM*
CCc1ccccc1NC(=O)CNC(=O)CSC(=S)N1CCCC1 | 7% | 11% | 12% | i | 0% | i
Cc1cc(F)ccc1N1CCC(N2CCN(CCC(C)C)C(CCO)C2)CC1 (stereo not drawn) | ? | -19% | 18µM* | ? | 7% | i
COc1ccccc1C(CNC(=O)c1ccc(-c2ccccc2Cl)o1)N1CCCC1 (stereo not drawn) | 21µM* | -27% | ? | ? | ? | ?
COc1cnc(-c2ccccn2)nc1N(C)C | 5.8µM* | -17% | ? | 21µM* | -27% | ?
CC(=O)c1ccc2c(c1)C1C=CCC1C(c1ccncc1)N2 (stereo not drawn) | -1% | -10% | -1% | 23µM* | -1% | ?
COc1ccc(S(=O)(=O)CCC(=O)NCCc2ccc(Cl)cc2)cc1 | -11% | 13µM* | 0%[9.24 µM] | ? | ? | i
